Screening data: PubChem BioAssay, National Center for Advancing Translational Sciences (NCATS)
Most compounds without a hit are left out; they make up all but 2.4% or so of the library.
D2 ag-1: agonists of human D2 dopamine receptor; HEK293 T-REx D2 cells, calcium flux agonist mode; activation, % at 2 µM; 0.53% of 340,000 active; AID 485358;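 active = activation over 3 SD above normal in the single-dose calcium agonist read, cut at about 30% in these data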
Target sequence (P14416 whole entry, looked up): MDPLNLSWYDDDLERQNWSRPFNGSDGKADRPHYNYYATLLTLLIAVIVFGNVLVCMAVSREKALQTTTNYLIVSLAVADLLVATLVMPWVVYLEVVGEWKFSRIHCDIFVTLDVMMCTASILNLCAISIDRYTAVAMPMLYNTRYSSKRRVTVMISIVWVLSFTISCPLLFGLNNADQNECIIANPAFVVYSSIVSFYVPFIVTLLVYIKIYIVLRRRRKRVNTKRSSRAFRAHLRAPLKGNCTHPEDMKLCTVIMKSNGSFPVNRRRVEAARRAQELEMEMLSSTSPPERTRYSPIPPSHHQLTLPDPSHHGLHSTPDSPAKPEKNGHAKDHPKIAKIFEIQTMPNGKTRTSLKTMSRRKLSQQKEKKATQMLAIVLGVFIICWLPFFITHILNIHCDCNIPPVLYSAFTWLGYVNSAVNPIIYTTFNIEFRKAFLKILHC
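HEK293 Trex D2 cells, tetracycline-induced, o/n 30 C 5% CO2; no-wash Ca dye, RT 30–90 min; 10-cycle baseline, 23 nl cpd added, kinetic Ca read 180 s; agonist hits = positive Ca response.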
D2 ag-2: human D2 receptor agonism in beta-arrestin assay; P14416; DiscoveRx PathHunter D2 beta-arrestin, luminescence, 90 min; 100% = 57 uM dopamine signal; activation, % (concentration not given with the values); 0.084% of 360,000 active; in the data active = activation above about 40%; inconclusive = between about 15% and that limit
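Agonist mode: compounds alone added to overnight-plated D2 PathHunter cells for 90 min at 37 C, with 57 uM final dopamine (EC100) defining full response. Beta-arrestin recruitment detected by chemiluminescent reagent, read after 1 h at ambient temperature.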
D2 PAM-1: positively modulates the human D2 dopamine receptor allosterically | P14416 | HEK293 T-REx D2, calcium flux, EC20 dopamine potentiation | potentiation, % at 10 µM | 0.34% of 340,000 active;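 active = potentiation over 3 SD above the plate norm, cut at about 30% in these data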
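Primary screen. Calcium kinetics in induced HEK293 T-REx D2 cells: compound pre-addition 180 s, EC20 dopamine, 180 s more.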
D2 antag: antagonizes the human D2 dopamine receptor | P14416 | HEK293 TREx D2 cells, calcium flux, dopamine EC80 | inhibition, % at 10 µM | 2% of 340,000 active; in the data active = inhibition above about 30%; inactive = below that, where a call was filed
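Calcium mobilization kinetics were recorded at 1 s intervals in tetracycline-induced HEK293 T-REx D2 cells, first for 180 s after compound addition and then 180 s after EC80 dopamine.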
D2 PAM-2: human D2 receptor positive allosteric modulation; potentiation, % (no concentration beside the values); DiscoveRx D2 beta-arrestin cells, luminescence, 90 min; 100% = 57 uM dopamine signal; 0.23% of 360,000 active; AID 624464; P14416; in the data active = potentiation above about 50%; inconclusive = mostly about 30% to 49%
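PathHunter beta-arrestin assay in DiscoveRx D2 cells. Compounds were added with an EC20 of dopamine (50 nM final) for 90 min at 37 deg C. Luminescence was read 1 h after detection reagent, with 57 uM dopamine as the EC100 control.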
Each line names hits and unclear results; the compound was inactive in the other large screens.

CN(C)c1ccc(/C=C/C(=O)c2cccnc2)cc1	D2 ag-1 59.1
COCC(=O)N1c2nc(-c3ccco3)nn2C2(CCCCC2)[C@@H]2CCCC[C@@H]21	none (no result: D2 ag-2, D2 antag, D2 PAM-2)
COc1ccc(C(=O)OCC(=O)N2CCN(C(=O)c3ccco3)CC2)c(OC)c1OC	none (no result: D2 ag-1, D2 PAM-1, D2 antag)
O=C(CSc1nc2c(oc3ccccc32)c(=O)n1-c1ccccc1)Nc1ccccc1F	none (no result: D2 ag-2, D2 antag, D2 PAM-2)
COc1cc2c(cc1OC)C(c1cc3cc4c(cc3[nH]c1=O)OCO4)N(C(=O)C1CC1)CC2 (stereo not drawn)	D2 antag 33
COc1ccccc1N(C)S(=O)(=O)c1ccc(C(=O)NCC2CCCCC2)cc1	D2 antag 80
CN1C(C(=O)NCc2cccc(C(F)(F)F)c2)CC2Cn3c(nc4cc5ccccc5cc43)C21 (stereo not drawn)	D2 antag 43
CCOC(=O)c1c(NC(=O)CSc2ncn[nH]2)sc(C(=O)NC)c1C	none
O=C(COC(=O)/C=C/c1cccc(F)c1)NNC(=O)c1ccccc1	D2 antag 45
O=C(CSC1=Nc2ccccc2N=C(c2ccc(F)cc2)C1)Nc1cccc(C(F)(F)F)c1	none (no result: D2 ag-2, D2 antag, D2 PAM-2)
O=C(Nc1ccc(O)cc1C(=O)O)c1ccc(NC(=O)c2ccco2)cc1	D2 antag 45.8
CC(C)NC(=O)/C(=N\O)c1ccccc1	D2 antag 32.1
COc1ccc(N=C2S/C(=C\c3cc(C)n(C)c3C)C(=O)N2CC(C)C)cc1	none
O=c1c2ccccc2nc(-c2ccc([N+](=O)[O-])cc2)n1O	D2 PAM-1 31
CC(=O)Oc1ccc(N(c2ccccc2)S(=O)(=O)c2ccc(C)cc2)cc1	D2 PAM-1 39
COc1ccc(/C=N/NS(=O)(=O)c2ccccc2)cc1OS(=O)(=O)c1ccc(C)cc1	D2 antag 32
COc1cccc2sc(N(CCN(C)C)C(=O)/C=C/c3cccs3)nc12	none
Cc1ccc(Cl)cc1NC(=O)c1ccc(NC(=O)N2CCSc3ncccc32)cc1	none (no result: D2 ag-2, D2 antag, D2 PAM-2)
COc1ccccc1C(=O)NCCC(=O)N(C)CC(=O)Nc1c(Cl)cccc1Cl	none
COc1ccc(C2(NC(C)=O)CCN(C(=O)c3ccco3)CC2)cc1	D2 antag 33
Clc1ccc(-c2ccc(CNCC3CCCO3)o2)cc1 (stereo not drawn)	D2 antag 35.2
CC(C)CC(OC(=O)c1nsc(Cl)c1Cl)C(=O)NC1CCCC1 (stereo not drawn)	D2 antag 68.8
O=C(CCC1N=C2c3ccccc3N=C(SCc3ccccc3F)N2C1=O)NCc1ccccc1 (stereo not drawn)	none (no result: D2 ag-2, D2 antag, D2 PAM-2)
O=C(Nc1cccc2ccccc12)c1ccc([N+](=O)[O-])o1	none
COc1cccc(-n2ccnc2SCC(=O)Nc2ccccc2)c1	D2 antag 50.4
CCOc1ccc(CNC(=O)C2CCN(c3nc4ccccc4nc3C(F)(F)F)CC2)cc1OC	none (no result: D2 ag-2, D2 antag, D2 PAM-2)
CCOC(=O)c1oc2cccc(OC(C)=O)c2c1C	D2 antag 36.7
Cc1cc(NC(=O)c2cc(-c3ccc(OC(C)C)cc3)nc3ccccc23)no1	D2 PAM-1 30
CCOC(=O)C1=C(Cn2cnc3ccccc32)NC(=O)NC1c1cc(C)ccc1C (stereo not drawn)	D2 ag-2 inconclusive, D2 PAM-2 inconclusive
Cc1ccc(/C=N/Nc2nncc(-c3ccccc3)n2)o1	D2 antag 50.6
Cc1ccc(/C=C/C(=O)OCC(=O)NCc2ccccc2)o1	none
O=C(c1c[nH]c2ccccc12)N1CCOCC1	none
Cc1nn2c(=O)cc(COC(=O)c3ccc(NC(=O)COc4ccc(Cl)cc4)cc3)nc2s1	none (no result: D2 ag-2, D2 PAM-1, D2 antag, D2 PAM-2)
Cc1nc2ccccn2c(=O)c1NC(=O)c1ccc(C(F)(F)F)cc1	none (no result: D2 ag-2, D2 antag, D2 PAM-2)
COc1ccccc1CNC(=O)C1CCN(Cc2nc(-c3ccc(OC)c(OC)c3)oc2C)CC1	none (no result: D2 ag-2, D2 antag, D2 PAM-2)
CC(C)c1ccc(OCC(=O)Nc2c3c(nn2C(C)(C)C)CS(=O)(=O)C3)cc1	D2 PAM-2 57
Cc1cc(C)c(Cn2c3ccccc3c3cnn(CC(=O)NCC(C)c4ccccc4)c(=O)c32)c(C)c1 (stereo not drawn)	none (no result: D2 ag-2, D2 antag, D2 PAM-2)
Cc1ccc(C(=O)N/N=C\c2ccc(-c3ccc(Cl)cc3)o2)cn1	D2 PAM-1 30
CCCOc1ccc(C2C(=O)N(C3CCCCCC3)CC(=O)N2CCC)cc1OC (stereo not drawn)	none (no result: D2 ag-2, D2 antag, D2 PAM-2)
COc1ccccc1C(=O)Nc1ccnn1C1CCN(Cc2cn(C)c3ccccc23)CC1	D2 antag 62
N#Cc1ccccc1OCc1nnc(-c2ccccc2Br)o1	none
Cc1ccc(CN2C(=O)CC(c3ccc(Cl)cc3)c3c(C)nn(-c4nc(C)cc(C)n4)c32)cc1 (stereo not drawn)	none (no result: D2 ag-2, D2 antag, D2 PAM-2)
Cc1ccc(S(=O)(=O)N(C)C)cc1NC(=O)COC(=O)c1n[nH]c(=O)c2ccccc12	D2 antag 52
CC1CCCN(c2nc3c(c(=O)[nH]c(=O)n3C)n2CCSc2nc3ccccc3o2)C1 (stereo not drawn)	none
COc1ccc(-n2c(=O)c3sc4ccccc4c3n(C)c2=O)cc1	none (no result: D2 ag-2, D2 antag, D2 PAM-2)
Cc1ccc(C(=O)O)cc1NC(=O)c1cccs1	D2 antag 44
COc1ccc(C(=O)NCCc2sc(-c3cccc(F)c3)nc2C)cc1	none (no result: D2 ag-1, D2 ag-2, D2 antag, D2 PAM-2)
C=CCSc1nc(C)c(CCCC)c(=O)[nH]1	none
CCCCOc1ccc(Cc2c(COCC)[nH]c(=S)[nH]c2=O)cc1	D2 antag 35
CCN(C(=O)c1cc2c(=O)oc3ccccc3c2s1)c1ccc(C)c(C)c1	none (no result: D2 ag-2, D2 antag, D2 PAM-2)
Cc1cc(C)c(O)c(-c2cc(C(=O)Nc3ccc(S(=O)(=O)N4CCOCC4)cc3)[nH]n2)c1	D2 PAM-1 36
COC(=O)c1cc2n(n1)CCN(Cc1ccc(OC)cc1)C2=O	none
Cc1nc(C)c(C(=O)NCc2ccc(Cl)cc2)o1	none
COc1cccc2cc(C(C)N(CCCN3CCOCC3)C(=S)Nc3cccc(C)c3)oc12 (stereo not drawn)	none
COc1ccc(N2CCN(C(=O)c3sc4nc5n(c(=O)c4c3C)CCC5)CC2)cc1	none (no result: D2 ag-2, D2 antag, D2 PAM-2)
CCc1ccc(-n2nc(CO)c(C(=O)NCCCCc3ccccc3)n2)cc1	none (no result: D2 ag-2, D2 antag, D2 PAM-2)
CCCOc1ccc(C2=NC(c3ccc(F)cc3)=Nc3ccc(OC)cc3N2)cc1	none (no result: D2 ag-2, D2 antag, D2 PAM-2)
COc1ccc(Cl)cc1NC(=O)CN(C)C(=O)Cc1ccc2c(c1)CCC2	none
COc1ccccc1N(C)S(=O)(=O)c1ccc(C(=O)NCCc2ccc(F)cc2)cc1	none
N#C/C(=C\C=C\c1ccccc1)C(=O)NCc1ccco1	D2 antag 37
